aDG glyco up – increases alpha dystroglycan glycosylation. activation, % at 10 µM. Pro5-aDG cells, alpha-DG glycosylation AlphaScreen (IIH6); 0% Pro5, 100% B10-LARGE cell signal. 360,000 tested, 0.22% active;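 active means activation of at least 8% versus controls, or a plate z-score of at least 8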;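 further: Pro5 are CHO cells carrying HIG-tagged alpha-DG that lacks glycosylation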
ARNT-TACC3 inh – disrupts binding between human ARNT and TACC3. AlphaScreen His-ARNT PAS-B/GST-TACC3 binding, luminescence; TACC3 fragment carries E629A point mutation. inhibition, % at 9.99 µM. 390,000 tested, 0.66% active;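 active means mean inhibition of replicates at least 50% and at least half of replicates each reaching 50%; inconclusive means half or more replicates reach 50% but mean below 50%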;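 further: 0% = complete ARNT plus TACC3 wells and 100% = ARNT alone without TACC3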
AI-2 QS mod – Vibrio harveyi AI-2 quorum sensing modulation | AID 2094 | 300,000 tested, 0.4% active | activity change, % at 7.5 µM | Vibrio harveyi JMH597 AI-2 luminescence/OD600 ratio, 9 h; stronger effect = lower value; strain lacks LuxN and CqsS sensors; 0 = neutral-control median; in the data active means activity change below about -75%, passing the limit was not always enough; inconclusive means no clear call, values can overlap the other calls;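 further: luminescence divided by OD600 gain over 9 h not by final OD600 alone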
Mot1-301 SUMO – SUMOylation pathway inhibition by Mot1-301 growth rescue; S. cerevisiae Mot1-301 growth rescue, ATP luminescence, 38.5C; percent above DMSO median, 100 means doubled; growth rescue, % at 18.8 µM; 320,000 tested, 1% active;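 active means every valid replicate shows activation above 250% relative to neutral control wells; inactive means the rest, any valid replicate at or below 250%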;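 further: OY570 slx delta 5 strain wells were the positive control but not used for scaling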
Bfl-1 A1 inh – inhibitors of the anti-apoptotic protein A1, read as caspase activation; MEF A1-2A-BIM cells, Caspase-Glo 3/7 luminescence, 3 h; percent of clofoctol response, vehicle zero; 330,000 tested, 0.066% active; caspase activation, % (no concentration beside the values);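 active means over half of replicate activation scores above 10%, or exactly half above 10 with the replicate mean above 10; inconclusive means replicate mean below 10 yet half the replicates above 10; inactive means over half of replicates below 10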
An asterisk follows results filed as active; ? = inconclusive; . = no result shown; + = active, no number. A selection: hits, their analogues and other compounds. The true share with any hit is near 1.8%.

SMILES	aDG glyco up	ARNT-TACC3 inh	AI-2 QS mod	Mot1-301 SUMO	Bfl-1 A1 inh
CC(C)NC(=O)Nc1ccc2c(c1)C(=O)N([C@@H](C)CO)C[C@@H](C)[C@H](CN(C)Cc1ccc(C(F)(F)F)cc1)OCCCC[C@@H](C)O2	.	2	.	.	.
Cc1nnc(SCC(=O)NC(C)(C)C)n1NCc1ccc(N(C)C)cc1	0	0	25	-15	-1
COc1cc(CN2CCCCCC2)cc([N+](=O)[O-])c1O	0	-8	29	-3	0
O=C(N/N=C/c1ccc([N+](=O)[O-])s1)c1ccccc1	9.5*	-3	3	.	0
CCCCNCCOCCOc1ccc(F)cc1	0	-2	17	304*	0
O=C(/C=C/c1ccco1)Nc1nc(-c2ccccn2)cs1	2	65*	41	-2	-3
Cc1ccc(NC(=O)c2ccc(NCc3ccco3)c([N+](=O)[O-])c2)cc1Cl	0	-1	21	1	31*
COc1ccc2nc(/N=C\N(C)C)sc2c1	0	-6	14	40	0
CCc1ccccc1OCC(=O)NC1CCCC1	0	-4	-9	.	.
COc1ccc(N2CCN(C(CNC(=O)C3CCCCC3)c3ccco3)CC2)cc1 (stereo unspecified)	0	3	-14	.	1
COc1ccccc1N1CCN(Cc2cc(Br)c(O)c3ncccc23)CC1	0	.	-24	-20	0
CCCCn1c(N)c(N(CCOC)C(=O)c2ccc3c(c2)C(=O)N(c2ccccc2Cl)C3=O)c(=O)[nH]c1=O	0	15	.	-8	0
C[C@H]1CN([C@@H](C)CO)C(=O)Cc2cc(NC(=O)Nc3ccc(C(F)(F)F)cc3)ccc2O[C@H]1CN(C)C(=O)Nc1ccc(C(F)(F)F)cc1	.	-7	.	.	.
CC(C)COc1ccc(C(=O)OCCN2CCCCC2)cc1	0	+	14	138	0
CC(C)NC1=C(Cl)C(=O)c2ccccc2C1=O	6.3*	-4	3	-1	-2
O=[N+]([O-])c1ccc(O)c(C=NNc2ccc(S(=O)(=O)O)cc2)c1	0	1	.	.	.
Cc1nc2ccccc2c(=O)n1/N=C/c1ccc(O)cc1O	-1	6	10	-1	-1
CCOc1ccc(-n2c(COc3ccccc3)nnc2SCC(N)=O)cc1	0	-5	6	-7	2
Oc1cc2c(cc1CN1CCc3ccccc3C1)OCO2	0	5	8	-3	-1
O=C(Oc1c(Cl)cc(Cl)c2cccnc12)c1ccco1	0	15	-88*	218	-1
N#Cc1cccc2cnccc12	0	.	32	329*	1
C#CCOCCOCCOCCNc1nc(N2CCN(C(=O)C(CCC(=O)O)n3cc(C(N)CC(C)C)nn3)CC2)nc(N2CCN(C(=O)C(Cc3cc4ccccc4[nH]3)n3cc(C(N)Cc4ccc(O)cc4)nn3)CC2)n1 (stereo unspecified)	0	46*	12	-5	1
COc1ccc(C(C(=O)NCC2CCCO2)N(Cc2ccco2)C(=O)c2snc(C(N)=O)c2N)cc1OC (stereo unspecified)	0	-6	10	9	0
Cc1ccc2c(c1)C1C=CCC1C(C(=O)O)N2 (stereo unspecified)	.	.	21	-10	0
CCCN(CCC)c1ccc(/C=N/NC(=O)CN2CCOCC2)cc1	0	-8	27	-19	0
SMILES	aDG glyco up	ARNT-TACC3 inh	AI-2 QS mod	Mot1-301 SUMO	Bfl-1 A1 inh
CCN1CCN(C(=O)C(C)Nc2ccc(OC)cc2OC)CC1 (stereo unspecified)	0	42*	12	-7	0
CC(C)c1cc(-c2cc(-c3ccccc3)on2)nc(NC2CCCC2)n1	0	8	27	633	0
C[C@@H]1CCCCO[C@@H](CN(C)C(=O)CCC(F)(F)F)[C@@H](C)CN([C@H](C)CO)C(=O)c2cc(NC(=O)CCCN(C)C)ccc2O1	.	10	.	.	.
CC(=O)c1sc(NC(=O)C(C)C)nc1C	0	-4	6	.	0
Cc1cccc(Nc2ncnc(N)n2)c1	0	-14	4	541*	-1
O=C(CNC(=O)c1ccco1)OCc1ccc(Br)cc1	6	-1	-76*	13	1
Cc1ccc(S(=O)(=O)NCCc2cn3nc(C)c(C)nc3n2)cc1C	0	-3	9	267*	0
CCOC(=O)c1c(N)sc(C(=O)N2CCCCC2)c1C	0	47*	14	72	0
CC(=O)N(NC(=O)c1ccccc1Cl)C1CC(=O)N(c2ccc(C)cc2)C1=O (stereo unspecified)	0	47*	3	42	0
CCNCC(=O)N1c2ccccc2CCc2ccc(NC(=O)OCC)cc21	0	5	21	293*	-3
Nc1cc(S(=O)(=O)Nc2ccc(Br)cc2)ccc1Cl	0	-6	-76*	.	0
O=C(Nc1ccccc1)C1=C[C@H](C2CCCCC2)C[C@H](OCCCCO)O1	0	-2	15	118	1
O=S(=O)(O)c1cc(O)c2c(O)c(N=Nc3cc(Cl)ccc3O)c(S(=O)(=O)O)cc2c1	0	69*	23	17	0
COc1ccc(C(=O)N/N=C/c2c(C)[nH]c(=O)[nH]c2=O)cc1	0	38*	-3	-9	1
NC(=O)c1ccccc1O	0	-2	14	45	-1
NC(=S)NNc1cccc2cccnc12	4	65*	24	97	0
COc1ccc(C(=O)N/N=C(\C)c2ccccn2)cc1OC	0	67*	4	1	-1
COC(=O)CSc1nc2c(c(=O)n(C)c(=O)n2C)n1CCCc1ccccc1	0	16	21	20	0
CC(C(=O)N(C)Cc1ccccc1)N1CCN(C/C=C/c2ccccc2)CC1 (stereo unspecified)	0	0	11	282*	0
C[C@@]12C(=O)Nc3ccc(F)cc3C(=O)N1[C@H]1c3cc(Br)ccc3OC[C@@H]1[C@@H]2c1ccccc1	0	2	.	349*	0
CN1CCN(c2ccc(-c3cccc(NC(=O)COc4ccc(Cl)cc4)c3)nn2)CC1	1	-2	29	-4	-2
O=C(/C=C/c1ccccc1)Oc1cccc2cccnc12	1	47*	19	-15	0
O=[N+]([O-])c1cnc(Sc2ccncn2)s1	0	0	-88*	44	-3
CN(C)C(CNC(=O)c1cc(S(=O)(=O)N2CCOCC2)ccc1F)c1cccs1 (stereo unspecified)	0	2	.	-4	1
CC(C)(C)OC(=O)NCCc1nnc(S(=O)(=O)Cc2ccc(Cl)cc2Cl)o1	0	-6	-89*	87	5.9*
SMILES	aDG glyco up	ARNT-TACC3 inh	AI-2 QS mod	Mot1-301 SUMO	Bfl-1 A1 inh
O=C(NNC(=O)c1cc2cc(Br)ccc2oc1=O)c1ccc(O)cc1	0	-5	1	1	0
COc1c(Cl)cc(Cl)cc1C(=O)Nc1ccc(CN2CCOCC2)cc1	0	-5	11	356*	0
O=C(N/N=C/c1ccccn1)c1cc(C2CC2)[nH]n1	0	48*	32	1	-1
CC(=O)Oc1c2occc2cc2ccc(=O)oc12	1	-3	30	70	0
COc1ccccc1CNc1nc(=S)[nH]c2cc(OC)c(OC)cc12	0	53*	25	-5	-1
CCOC(=O)C(=NC1CCS(=O)(=O)C1)NNc1ccc(Br)cc1 (stereo unspecified)	0	4	18	372*	2
Oc1ccc(CN2CCCCC2)c2cccnc12	0	80*	2	13	1
